# Reference: PubChem BioAssay AID1558 (National Center for Advancing Translational Sciences (NCATS), 2009)
# Where “and” joins values, the source holds several entries; their conditions need not be identical. Identical values can stand only once. Results filed as inconclusive are left out. Calls of active or inactive are those of the source. Calls follow the shape of the dose curve; as a rule, active = well fitted inhibition curve with a large enough effect; inconclusive = small, poorly fitted or top-dose-only effect; inactive = flat fitted curve, though single readings scatter.
# Biological target: Microtubule-associated protein tau (Homo sapiens) (UniProt P10636)
# Sequence (P10636 561-689 P618L limits assumed): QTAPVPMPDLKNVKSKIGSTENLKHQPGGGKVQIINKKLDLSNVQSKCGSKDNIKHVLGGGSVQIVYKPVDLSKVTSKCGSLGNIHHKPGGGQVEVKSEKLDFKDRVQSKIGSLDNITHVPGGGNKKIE
# Assay: Confirmation Concentration-Response Assay for Inhibitors of Tau Fibril Formation, Thioflavin T Binding
# Conditions: recombinant tau K18 P301L (four-repeat tau fragment) heparin fibrillization, ThT fluorescence; series mostly up to 100 µM; activity change, negative = inhibition: at the top concentration
# Excerpt: NIH Molecular Libraries Probe Production Network [MLPCN] NIH Chemical Genomics Center [NCGC] MLPCN Grant: X01 MH083262-01 Assay Provider: Carlo Ballatore, University of Pennsylvania NCGC Assay Overview: The microtubule-associated protein tau is an abundant protein in the axons of neurons that stabilizes microtubules. With its ability to modulate microtubule dynamics, tau contributes directly or indirectly, to key structural and regulatory cellular functions. Particularly important is the influence tau exerts on axonal transport, which allows signaling molecules, trophic factors and other essential cellular constituents to travel along the axons. Under pathological conditions, tau becomes sequestered into insoluble aggregates called neurofibrillary tangles. This phenomenon is believed to have pathological consequences by promoting axonal transport deficits that ultimately lead to synaptic dysfunction and neuronal loss. To identify inhibitors of tau aggregation, a heparin-induced tau fibril formation assay was used that employed a recombinantly expressed fragment of tau, K18 (Q242-E372), bearing a P301L mutation (Gustke et al. 1994; Hong et al. 1998). This assay monitors tau fibrillization by Thioflavin T (ThT) fluorescence. Gustke, N., B. Trinczek, et al. (1994). "Domains of tau protein and interactions with microtubules." Biochemistry 33(32): 9511-22. Hong, M., V. Zhukareva, et al. (1998). "Mutation-specific functional impairments in distinct tau isoforms of hereditary FTDP-17." Science 282(5395): 1914-7. Li, W. and V. M. Lee (2006). "Characterization of two VQIXXK motifs for tau fibrillization in vitro." Biochemistry 45(51): 15692-701. von Bergen, M., S. Barghorn, et al. (2001). "Mutations of tau protein in frontotemporal dementia promote aggregation of paired helical filaments by enhancing local beta-structure." J Biol Chem 276(51): 48165-74.
# For screening, 2 uL/well human K18 P301L (15 uM unlabeled and 0.24 uM Alexa 594-labeled tau, final concentrations) in reagent buffer (100 mM sodium acetate pH 7) was dispensed into black solid 1536-well plates (Grenier) using a solenoid-based dispenser. Following transfer of 23 nL compound or DMSO vehicle by a pin tool, 2 uL/well heparin (20 uM final concentration) in reagent buffer was added and the plate centrifuged 15 s at 1000 RPM. Plates were incubated 6 hr at 37 C and then 1 uL/well ThT (30 uM final concentration) was added. After a 1 hr ambient incubation, the plates were read by an Envision (Perkin Elmer) to monitor ThT fluorescence (450/8 nm excitation and 510/23 nm emission). Keywords: NIH Roadmap, MLPCN, MLI, MLSMR, NCGC, qHTS, tau, tauopathies, Alzheimer's disease, fibril, neurodegeneration, aggregation
Compound,"activity change, negative = inhibition",Potency
CC(=O)Nc1sc(C)c2cnn(-c3ccccc3)c(=O)c12,-10.9% [at 57.1 µM] (inactive),
Cc1ccc(NC(=O)N2CCN(c3ccccn3)CC2)cc1,-13.3% (inactive),
COc1ccc2c(c1)c(CC(=O)Nc1ccc(C(C)=O)cc1)c(C)n2C(=O)c1ccc(Cl)cc1,-18.6% (inactive),
COc1cc(/C=N/N=C2/NC(=O)C(CC(=O)O)S2)ccc1OCc1ccc(Cl)cc1 (stereo not given),-9.55% (inactive),
CCOC(=O)c1nn(-c2ccccc2)c(=O)c(C#N)c1C,-7.32% [at 57.1 µM] (inactive),
O=C(Nc1cccc(-c2nc3ccccc3o2)c1)c1cc([N+](=O)[O-])ccc1N1CCOCC1,-10% (inactive),
Cc1ccc(NCc2cc3cc4c(cc3n(CC(=O)Nc3ccc(C)cc3)c2=O)OCCO4)cc1,-0.6% (inactive),
CN(c1ccccc1)S(=O)(=O)c1nnc(NC(=O)COc2ccccc2)s1,-16.4% (inactive),
Cn1cc(Cl)c(C(=O)Nc2cccc(Cl)c2Cl)n1,-15.1% (inactive),
S=C1Cc2ccccc2N1,,0.631 µM (active)
Cn1ncc(Cl)c1C(=O)Nc1cccc(Cl)c1,,44.7 µM (active)
CC(C)Cn1c(O)c(/C=C2\C=NN=C2c2ccccc2)sc1=S,-19.8% (inactive),
CCOC(=O)c1nn(-c2ccc(OC)cc2)c(=O)c2c(N)scc12,,631 nM (active) and 3.16 µM (active)
COC(=O)c1c(NC(=O)CCCOc2ccc(C)cc2)sc2c1C(C(=O)OC)CC2 (stereo not given),,3.55 µM (active)
CCn1c(CSc2nccn2C)nc2cc(C(=O)O)ccc21,,39.8 µM (active)
O=S(=O)(c1ccc2nc(-c3ccco3)c(-c3ccco3)nc2c1)N1CCOCC1,,4.47 µM (active)
CC(C)c1ccc(NS(=O)(=O)c2ccc3[nH]cc(C(=O)NCCc4ccccc4)c(=O)c3c2)cc1,7.6% (inactive),
COC(=O)C1CCc2sc(NC(=O)Cc3ccccc3)c(C(=O)Nc3ccc(Cl)cc3)c21 (stereo not given),-12.6% [at 57.1 µM] (inactive),
CC(=O)Nc1nc(C)c(-c2csc(Nc3cccc([N+](=O)[O-])c3)n2)s1,,3.55 µM (active)
Nc1nc2cc(S(=O)(=O)NC3=NCCCCC3)ccc2s1,,20 µM (active)

Compound,"activity change, negative = inhibition",Potency
CCOC(=O)c1nn(-c2ccccc2)c(=O)c2c(N)scc12,,3.98 µM (active) and 7.94 µM (active)
CCOC(=O)c1ccc(S(=O)(=O)Nc2nc3cc(S(=O)(=O)NC4=NCCCCC4)ccc3s2)cc1,,10 µM (active)
Nc1scc2c(C(=O)N3CCOCC3)nn(-c3ccccc3)c(=O)c12,,11.2 µM (active)
O=C(Cc1ccccc1)Nc1sc2c(c1C(=O)Nc1ccc(Br)cc1)CCCC2,2.19% [at 57.1 µM] (inactive),
COc1ccc2oc(-c3ccc(NC(=O)c4ccc(N5CCOCC5)c([N+](=O)[O-])c4)cc3)nc2c1,-36.6% (inactive),
COc1c(Cl)cccc1NC(=O)c1c(NC(=O)Cc2ccccc2)sc2c1CCCC2,-15.4% [at 57.1 µM] (inactive),
Cc1cccc(NC(=O)c2c(NC(=O)c3ccccc3)sc3c2CCCC3)c1,,7.94 µM (active)
NC[C@@H](O)c1ccc(O)c(O)c1,-8.35% (inactive),
COc1ccc(Cl)cc1NC(=O)c1c(NCc2sccc2C)sc2c1CCCC2,,1 µM (active)
CCOC(=O)c1nn(-c2ccc(F)cc2)c(=O)c2c(N)scc12,,5.01 µM (active)
COc1ccc(CNC(=O)Cn2nc(C)n3cccc3c2=O)cc1,-7.15% (inactive),
O=C(Nc1nc2ccc(S(=O)(=O)N3CCCC3)cc2s1)c1ccc(F)cc1,12.3% (inactive),
Cc1ccc(N2C(=O)SC(Cc3ccccc3)C2=O)cc1 (stereo not given),-28.8% (inactive),
CCOC(=O)c1c(N)sc2c1CCOC2,-10.4% [at 57.1 µM] (inactive),
COc1ccc(NC(=O)Cn2cc(S(=O)(=O)N3CCN(c4ccccc4F)CC3)c3ccccc3c2=O)cc1Cl,5.9% (inactive),
CCOC(=O)c1nn(-c2cccc(C(F)(F)F)c2)c(=O)c2c(N)scc12,,0.891 µM (active)
Cc1ccc(N(C)S(=O)(=O)c2nnc(NC(=O)C3CCCCC3)s2)cc1,0.45% (inactive),
CCOC(=O)c1nn(-c2ccc(OC)cc2)c(=O)c2c(NC(=O)Cc3ccccc3)scc12,-28.9% [at 57.1 µM] (inactive),
Cc1[nH]c(=O)c(C#N)cc1-c1ccncc1,-4.9% (inactive),
Cn1sc(NC(=O)c2ccccc2)nc1=O,-0.876% [at 57.1 µM] (inactive),
